Compound activity: PubChem BioAssay, Buhrlage Lab, Dana-Farber Cancer Institute and Novartis Institutes for BioMedical Research (Cambridge, Mass)
USP8 inh = human USP8 deubiquitinase inhibition. P40818. inhibition, % at 20 µM. actives 4.2% (n = 47,000). purified USP8, Ub-rhodamine cleavage fluorescence, 30 min
OTUD3 inh = inhibitors of human OTUD3 deubiquitinase. Q5T2D3. purified OTUD3, Ub-rhodamine fluorescence, 2 h. inhibition, % at 25 µM. actives 0.7% (n = 47,000)
Target sequence (Q5T2D3 whole entry, looked up): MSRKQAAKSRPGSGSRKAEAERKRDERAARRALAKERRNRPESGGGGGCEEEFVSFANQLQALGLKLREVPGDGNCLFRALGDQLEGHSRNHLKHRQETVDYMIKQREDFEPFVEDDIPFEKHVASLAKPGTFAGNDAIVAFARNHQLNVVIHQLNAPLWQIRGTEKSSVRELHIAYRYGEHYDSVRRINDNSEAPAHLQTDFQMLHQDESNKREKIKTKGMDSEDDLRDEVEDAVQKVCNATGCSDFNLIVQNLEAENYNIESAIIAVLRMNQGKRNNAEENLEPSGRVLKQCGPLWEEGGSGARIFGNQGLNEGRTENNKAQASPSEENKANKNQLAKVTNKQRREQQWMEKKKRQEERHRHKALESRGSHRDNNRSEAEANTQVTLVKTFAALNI
UCHL1 inh = inhibitors of human UCHL1 deubiquitinase. purified UCHL1, Ub-rhodamine cleavage fluorescence. inhibition, % at 20 µM. actives 0.2% (n = 47,000). AID 1645859
USP17 block = inhibitors of human USP17 deubiquitinase; purified USP17, Ub-rhodamine cleavage fluorescence, 3 h; inhibition, % at 50 µM; actives 6.5% (n = 47,000); AID 1645855
USP7 inh = human USP7 deubiquitinase inhibition. Q93009. purified USP7, Ub-rhodamine cleavage fluorescence. inhibition, % at 20 µM. actives 0.3% (n = 47,000). AID 1645854
USP10 block = blocks human USP10 ubiquitin-rhodamine cleavage; Q14694; purified USP10, Ub-rhodamine fluorescence, 60 min; inhibition, % at 20 µM; actives 1.1% (n = 47,000)
An asterisk follows results filed as active; · = not tested or not shown. Only some compounds are listed: those with a hit (about 9.2% of all), similar ones and a draw of the others. Cut-off read from the data, not from the text of the source: active = inhibition above about 30%; inactive = the rest.

SMILES	USP8 inh	OTUD3 inh	UCHL1 inh	USP17 block	USP7 inh	USP10 block
CC(C)(C)c1ccc(C(=O)N2CCC(C(=O)N3CCN(c4ccccc4F)CC3)CC2)cc1	-83	-6	0	-6	-5	1
CC(C)c1ccc(/C=C/C(=O)N2CCc3ccccc3C2)cc1	69*	27	4	54*	5	11
COc1ccc(Cc2nnc(Nc3ccc(F)cc3)[nH]c2=O)cc1	52*	0	0	-1	8	25
COc1cc(OC)cc(-c2nnc3sc(-c4ccco4)nn23)c1	19	4	1	8	3	0
CC(NC(=O)CSc1nnc2n(-c3ccccc3)c(=O)c3ccccc3n12)c1ccccc1 (configuration not stated)	36*	8	5	12	5	3
CN(C)c1ccc(C2CC(c3ccc(Br)cc3)=NN2C(=O)CCC(=O)O)cc1 (configuration not stated)	23	13	-1	32*	-1	7
Cn1cc(C(=O)Nc2cccnc2)c2nn(-c3ccccc3)c(=O)c-2c1	31*	12	2	17	7	3
CN1[C@@H](CCC(=O)N2CCC(O)CC2)CNC(=O)[C@@H]2[C@H]1CCN2Cc1ccc(C(F)(F)F)cc1	32*	2	10	-39	0	0
Cc1ccc2c(C)nc(Nc3ncc4c(n3)CC(c3ccco3)CC4=O)nc2c1 (configuration not stated)	61*	25	9	59*	12	10
Cc1cccc(NC(=O)CNC(=O)c2ccc(-c3noc(C4CCCC4)n3)cc2)c1C	0	1	3	32*	18	59*
C[C@H]1O[C@@H](c2ccc3c(c2O)C(=O)c2ccc(C[C@@](C)(O)CC(=O)O)c(O)c2C3=O)C[C@@H](O)[C@@H]1O	-276	-138	-157	-163	-142	-3
O=C1NCCCn2cc(S(=O)(=O)N3CCN(c4ccc(F)cc4)CC3)cc21	-136	-6	-2	-30	-5	1
COc1ccc(C(=O)NCc2cn3cccc(C)c3n2)c(OC)c1	2	4	0	4	3	2
Cc1nc(C2CCCCN2S(C)(=O)=O)nc2c1CC(=O)N2Cc1cccc(F)c1 (configuration not stated)	2	-123	-5	-80	-17	-9
Cc1ccc(S(=O)(=O)N2CCN=C2N2CCN(C)CC2)c(C)c1	-15	-11	-3	-11	-3	-2
COc1ccc(NCc2nc3ccccc3n2Cc2ccccc2)cc1	90*	-4	3	64*	-25	-3
CCOc1ncccc1C(=O)N1CCC(c2ccnc3ccnn23)CC1	1	-7	0	-11	-1	1
COc1cc(Cl)c(C)cc1-n1cc(C(=O)c2cc(Cl)ccc2O)cc(C#N)c1=O	5	-91	-26	-26	-13	-7
Cc1[nH]c2ccccc2c1C(=O)COc1ncnc2ccccc12	-15	-12	-3	-9	-6	-2
O=C(c1c(F)cccc1F)N1CC2CCCN2c2ccc(C(F)(F)F)cc21 (configuration not stated)	34*	14	5	4	11	-1
Cc1cc(C(=O)N2CCC(Cc3ccncc3)CC2)c(=O)[nH]c1C	10	17	0	8	3	4
CC(C)(O)[C@@H]1CC[C@](C)([C@@H]2CC3(CCN(C(=O)c4ccncc4)CC3)CO2)O1	20	11	1	7	5	-1
Cc1ccc(C(=O)N2CCCn3nnc(Cn4cccn4)c3C2)cc1F	-19	-2	-5	-12	-3	0
COc1ccc2nc(N3C(=O)c4oc5ccccc5c(=O)c4C3c3ccc([N+](=O)[O-])cc3)sc2c1 (configuration not stated)	-16	-25	-2	3	6	3
O=C(Nc1cc(S(=O)(=O)N2CCCCC2)ccc1N1CCCCC1)C1COc2ccccc2O1 (configuration not stated)	-259	-11	-3	-47	-2	-12
SMILES	USP8 inh	OTUD3 inh	UCHL1 inh	USP17 block	USP7 inh	USP10 block
O=C(C1CCCN(c2cnc3nccnc3c2)C1)N1CCN(c2ccccn2)CC1 (configuration not stated)	-105	-107	-44	-124	-47	-11
O=C(CCc1nnc2ccc(N3CCCC3)nn12)NCc1ccco1	8	0	-4	-2	-4	0
Cc1ccc2[nH]c3c(=O)n(CCc4ccc(O)cc4)cnc3c2c1	14	5	3	57*	7	-2
Cc1nn(-c2cccc(C(F)(F)F)c2)c2c1C(c1ccccc1)N1C=C(Cl)C=C(Cl)C1=N2 (configuration not stated)	-106	-3	-1	35*	3	0
O=C(Nc1ccccc1F)c1ccc(N2CCCC2)nn1	-1	-1	1	-10	·	-1
O=C(COc1ccccc1-c1nnc(-c2ccccc2)o1)NCc1ccc(F)cc1	56*	13	3	22	4	3
Cc1ccccc1NC(=O)Cc1nc(-c2cccc3ccccc23)cs1	73*	0	-2	47*	-3	0
CCn1cnc2c1c(=O)n(CC(=O)NCc1ccc3c(c1)OCO3)c(=O)n2Cc1ccccc1	14	14	3	37*	0	-4
COc1ccc2cc(CNC3CCN(Cc4ccccc4)CC3)c(=O)[nH]c2c1	-101	-76	-32	-81	-34	-4
COc1ccccc1NS(=O)(=O)c1cc(NC(=O)CC(=O)c2ccc([N+](=O)[O-])cc2)ccc1C	68*	3	9	·	14	33*
Cc1cccc(-c2noc(Cn3c(=O)[nH]c4cc5c(cc4c3=O)OCO5)n2)c1	55*	15	-2	16	2	20
COc1ccc(C)cc1NC(=O)c1cc2cccnc2n(C)c1=O	1	1	1	37*	3	1
O=C(O)c1cccc2[nH]c(-c3ccc(O)cc3)nc12	41*	16	2	18	4	3
Cc1cc(N2CC3(CCCCC3)OC2=O)nc(C2CCN(S(C)(=O)=O)CC2)n1	31*	3	5	14	5	-1
CC(NC(=O)c1ccccc1)c1nc2ccccc2n1CC(=O)NC1CCCCC1 (configuration not stated)	65*	9	2	39*	3	4
Cc1ccc(-c2c(NC(=O)c3cccs3)n(C)c3ccccc3c2=O)cc1	32*	9	6	22	9	16
COc1ccccc1NC(=O)NC1CCN(c2ccc(F)cc2)C1=O (configuration not stated)	-7	8	-2	8	2	0
O=C(CSc1nccn1-c1cccc(C(=O)Nc2ccccc2)c1)Nc1ccccc1F	51*	-9	0	18	13	5
